Shown are actives, neighbours in structure and some others; about 10% of the full set was active somewhere.
LMNA splice mod: qHTS Assay for Modulators of Lamin A Splicing; AID 1487, 2009; Potency, µM (top dose mostly 46.1 µM), most hits filed as inhibitors; 0.01% of 200,000 active; HeLa LMNA splicing GFP/RFP minigene ratio, 48 h; active = well fitted inhibition curve with a large enough effect in the signal ratio, with a control signal flat, not every such curve was filed as active; inconclusive = small, poorly fitted or top-dose-only effect, or effect the other way, or a change in a side signal; the % refers to the signal ratio
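Read-out is the ratio of GFP to DsRed2 object intensity, acquired by 488 nm laser-scanning cytometry on HeLa lamin A-EGFP minigene reporter cells. Compound incubation 48 hrs at 37 °C in Opti-MEM with 2% FBS; DMSO 0.5% final.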
HPGD inh: qHTS Assay for Inhibitors of HPGD (15-Hydroxyprostaglandin Dehydrogenase) | 15-hydroxyprostaglandin dehydrogenase [NAD(+)] (Homo sapiens), P15428 | purified HPGD, NADH fluorescence kinetic, PGE2 substrate | Potency, µM, most hits filed as inhibitors | 4.3% of 150,000 active | AID 894, 2007
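20 nM HPGD preincubated 15 min at room temperature with compound in 50 mM Tris-HCl pH 8, 0.01% Tween 20. Started with 1 mM NAD+ and 30 uM prostaglandin E2; NADH fluorescence (360/450 nm) read 5 times over 30-s intervals, last minus first.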
PNC assembly inh: High Content Assay for Compounds that inhibit the Assembly of the Perinucleolar Compartment. PC3M PTB-GFP, PNC prevalence imaging, 16 h; stronger effect = lower value. activity change (PNC), negative = inhibition, % at 10 µM. 3.1% of 140,000 active. AID 2417, 2010;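 active = readout at or below -70, meaning at least 70% loss of cells showing the perinucleolar compartment, a nuclear body marking cancer cells; inconclusive = readout between -30 and a set limit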
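Compounds are pinned in duplicate onto adhered PC3M cells stably expressing GFP-tagged PTB and incubated 16 h at 37 C. Cells are then fixed, nuclei stained with Hoechst, and PNC-positive cells counted.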
ALDH1A1 block: qHTS Assay for Inhibitors of Aldehyde Dehydrogenase 1 (ALDH1A1). Purified ALDH1A1, NADH fluorescence, propionaldehyde substrate. Aldehyde dehydrogenase 1A1 (Homo sapiens), P00352. Potency, µM (titrated, usually from 75.3 µM), most hits filed as inhibitors. 7.3% of 220,000 active
Target sequence (P00352 whole entry, looked up): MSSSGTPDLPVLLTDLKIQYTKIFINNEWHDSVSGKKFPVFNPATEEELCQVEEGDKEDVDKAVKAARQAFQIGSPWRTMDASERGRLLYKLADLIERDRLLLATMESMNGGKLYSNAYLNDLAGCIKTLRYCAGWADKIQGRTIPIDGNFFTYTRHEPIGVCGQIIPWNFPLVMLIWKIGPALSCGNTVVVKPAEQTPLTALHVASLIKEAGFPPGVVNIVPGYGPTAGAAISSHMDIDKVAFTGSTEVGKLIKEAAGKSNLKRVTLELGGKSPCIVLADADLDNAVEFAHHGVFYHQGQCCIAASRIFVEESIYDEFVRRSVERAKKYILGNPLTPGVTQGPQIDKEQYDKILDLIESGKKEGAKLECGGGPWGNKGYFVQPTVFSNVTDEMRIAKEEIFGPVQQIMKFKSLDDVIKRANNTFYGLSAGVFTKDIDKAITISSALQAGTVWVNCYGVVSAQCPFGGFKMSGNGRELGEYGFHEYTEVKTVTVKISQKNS
KinaseGlo FLuc: Counterscreen for Luciferase (Kinase-Glo TM) Inhibition; Kinase-Glo luciferase, ATP luminescence, 8 min; Potency, µM (top dose mostly 38.3 µM), usual class: inhibitors; 0.28% of 200,000 active; active = well fitted inhibition curve with a large enough effect; inconclusive = small, poorly fitted or top-dose-only effect; note: nearly all actives have a fitted effect of over 60% in size
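Compounds were added to a substrate mix at pH 7.2 (50 mM imidazole, 10 uM ATP, within the enzyme's linear range), followed by Kinase-Glo detection reagent; luminescence was measured after 8 minutes at ambient temperature.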
Each line names hits and unclear results; the compound was inactive in the other large screens. Unless noted, calls come from the whole dose curve; as a rule, active = well fitted inhibition curve with a large enough effect (not every such curve was filed as active); inconclusive = small, poorly fitted or top-dose-only effect, or another doubt; inactive = no such curve, though single readings can be large or run the other way.

O=C(CC1(O)C(=O)N(Cc2cccc3ccccc23)c2ccccc21)c1cccnc1 (stereo not drawn)	LMNA splice mod inconclusive, ALDH1A1 block 0.11µM
O=C(Cc1cccs1)NC1CC(=O)N(c2cccc(F)c2)C1 (stereo not drawn)	none (no result: HPGD inh, PNC assembly inh, ALDH1A1 block, KinaseGlo FLuc)
C=CCc1ccccc1OCC(O)CN1CCN(C(=O)OCC)CC1 (stereo not drawn)	LMNA splice mod inconclusive, PNC assembly inh inconclusive, ALDH1A1 block 20µM
N#CC1=C(N)OC2=C(C(=O)CC(c3ccco3)C2)C1c1ccc(OCc2c(F)cccc2Cl)cc1 (stereo not drawn)	ALDH1A1 block 8.91µM
CCOc1cc(S(=O)(=O)NC2CCCCCC2)ccc1F	LMNA splice mod inconclusive, HPGD inh 25µM, ALDH1A1 block 3.2µM
CN(c1ccc(OCC(=O)N2CCCCC2)cc1)S(=O)(=O)c1cccs1	LMNA splice mod inconclusive, HPGD inh 14µM
O=S(=O)(c1cccs1)N1CCN(S(=O)(=O)c2cccs2)CC1	LMNA splice mod inconclusive (no result: HPGD inh, PNC assembly inh)
CSc1ccc(Cl)c(C(=O)OCC(=O)NCc2ccco2)c1	HPGD inh inconclusive, ALDH1A1 block inconclusive
O=C(COc1ccc(Cl)cc1)N1CCN(C(=O)c2cccc(F)c2)CC1	ALDH1A1 block 14µM
O=C(/C=C/Nc1ccc(F)cc1)c1ccco1	KinaseGlo FLuc inconclusive
O=C1CC(C2CCCO2)C(=O)N1c1ccc(Cl)c(Cl)c1 (stereo not drawn)	none (no result: HPGD inh, PNC assembly inh)
CCN(CC)C(=O)c1cc2sc3ccccc3c2s1	LMNA splice mod inconclusive, HPGD inh 7.9µM, ALDH1A1 block inconclusive
CN(Cc1ccccc1NCC(=O)Nc1ccccc1C#N)C1CCCCC1	LMNA splice mod inconclusive (no result: HPGD inh, PNC assembly inh)
CN(C)c1ccc(NC(=S)c2ccccn2)cc1	LMNA splice mod inconclusive, HPGD inh 25µM, ALDH1A1 block inconclusive, KinaseGlo FLuc 13µM
COC(=O)[C@@]1(Cc2ccc(F)cc2)[C@H]2c3cc(C(=O)N4CCCC4)n(Cc4cccc5ccccc45)c3C[C@H]2CN1C(=O)c1ccccc1	none (no result: LMNA splice mod, PNC assembly inh)
CCOC(=O)C1=NOC2C(=O)N(c3ccc(Cl)cc3Cl)C(=O)C12 (stereo not drawn)	ALDH1A1 block 0.71µM (no result: LMNA splice mod, HPGD inh, PNC assembly inh)
CC(=O)Nc1cccc(NC(=O)CSc2nnnn2Cc2ccccc2)c1	LMNA splice mod inconclusive, ALDH1A1 block 13µM
CN(C)CCN1CCc2ccccc21	LMNA splice mod inconclusive, ALDH1A1 block inconclusive
Cn1nnc2cc(C(=O)N3CCSCC3)ccc21	HPGD inh 1.6µM
COc1ccccc1/C=C1\S/C(=N/NC(=O)c2cccc(Br)c2)NC1=O	LMNA splice mod inconclusive, HPGD inh 11µM, PNC assembly inh inconclusive
CCc1ccc(OC)c(-c2csc(N)n2)c1	none (no result: HPGD inh, PNC assembly inh)
FC(F)(F)c1cc(CN2CCCC3(CCNCC3)C2)cc(C(F)(F)F)c1	none (no result: LMNA splice mod, PNC assembly inh)
C[C@H]1Cc2c(-c3ccccc3)nc3c(c2CO1)CN(C(=O)Nc1cccc(C#N)c1)CC3	none (no result: PNC assembly inh)
Cc1nn(C)c2c1c(C(F)(F)F)cc(=O)n2C(C)C(=O)NCCC(C)C (stereo not drawn)	none (no result: HPGD inh, PNC assembly inh, ALDH1A1 block, KinaseGlo FLuc)
O=C1CC2(CCCC2)CC(=O)N1CCNCC1COc2ccccc2O1 (stereo not drawn)	ALDH1A1 block 28µM (no result: LMNA splice mod, HPGD inh, PNC assembly inh, KinaseGlo FLuc)
CC(=O)NC(=S)NNC(=O)CCc1ccccc1	ALDH1A1 block 20µM (no result: LMNA splice mod, HPGD inh, PNC assembly inh)
N#CC1=C(N)C(C#N)(C#N)[C@H](c2ccncc2)[C@H]2CC3(CC=C12)OCCO3	PNC assembly inh -98, ALDH1A1 block inconclusive (no result: HPGD inh, KinaseGlo FLuc)
CC(C)N1CC=C2C(C#N)=C(N)C(C#N)(C#N)C(c3ccccc3)C2C1 (stereo not drawn)	HPGD inh inconclusive, PNC assembly inh -107, ALDH1A1 block inconclusive
CCCCC(CC)C(=O)N1CCN(C(=O)c2ccco2)CC1 (stereo not drawn)	ALDH1A1 block 25µM (no result: HPGD inh, PNC assembly inh)
CCOc1ccc(CN2CCNC(=O)C2CC(=O)NCCC2=CCCCC2)cc1 (stereo not drawn)	ALDH1A1 block inconclusive (no result: LMNA splice mod, HPGD inh, PNC assembly inh)
COCCN(CCOC)C(=O)c1cc2sc3ccccc3c2s1	HPGD inh inconclusive, ALDH1A1 block inconclusive
CCC(C)C(=O)OC1CCC=C2C=CC(C)C(CCC3CC(O)CC(=O)O3)[C@@H]21 (stereo partly drawn)	LMNA splice mod inconclusive (no result: PNC assembly inh)
Cc1ccc(OC(C)C(=O)N2CCN(CCc3ccncc3)CC2)cc1C (stereo not drawn)	none (no result: HPGD inh, PNC assembly inh, ALDH1A1 block, KinaseGlo FLuc)
N#Cc1cccc(N=c2ssnc2Cl)c1	LMNA splice mod inconclusive, ALDH1A1 block 1.26µM (no result: HPGD inh, PNC assembly inh)
C=CCn1c(COc2ccc(Cl)cc2)nnc1SCC(=O)N/N=C/c1ccccc1	none
O=C(c1csc2ccccc12)N1CCN(c2ccccn2)CC1	PNC assembly inh inconclusive, ALDH1A1 block inconclusive
O=C1C(Cl)=C(NCCCO)C(=O)c2ccccc21	LMNA splice mod inconclusive
FC(F)(F)c1ccccc1-c1nc(Nc2ccncc2)c2ccccc2n1	LMNA splice mod inconclusive, HPGD inh inconclusive, ALDH1A1 block inconclusive (no result: PNC assembly inh)
O=C1ON=C(c2cccc([N+](=O)[O-])c2)/C1=C/c1ccc(O)cc1	ALDH1A1 block 10µM (no result: HPGD inh, PNC assembly inh)
C=CCn1c(CNc2ccc(C)cc2)nnc1SCC(=O)N/N=C/c1ccc(O)cc1	ALDH1A1 block 25µM
CCN1C(=O)C(O)(CC(=O)c2cccc(-n3cccc3)c2)c2ccccc21 (stereo not drawn)	ALDH1A1 block 4.5µM (no result: HPGD inh, PNC assembly inh)
CCOC(=O)CSC1=Nc2ccccc2C2=NC(CCC(=O)NCc3ccc(OC)cc3)C(=O)N12 (stereo not drawn)	none (no result: HPGD inh, PNC assembly inh, ALDH1A1 block, KinaseGlo FLuc)
COc1cccc(-n2c(SCC(=O)N3c4ccccc4CC3C)nnc2-c2ccco2)c1 (stereo not drawn)	ALDH1A1 block 25.1µM
CCN1C(=O)[C@H]2[C@H]3[C@H](O)[C@H](O)C/C(=N/O[C@@H]4O[C@H](COC(C)=O)[C@@H](OC(C)=O)[C@H](OC(C)=O)[C@H]4OC(C)=O)[C@@H]3CC[C@@H]2C1=O	none (no result: LMNA splice mod, HPGD inh, PNC assembly inh, KinaseGlo FLuc)
CN(C)C/C=C(\c1ccc(Br)cc1)c1cccnc1	LMNA splice mod inconclusive (no result: PNC assembly inh)
CC(C)C1OC2c3cccc4cccc(c34)C2N1c1ccccc1 (stereo not drawn)	ALDH1A1 block 25µM
CCN(CC)c1nc2c(s1)C(=O)CC(C)(C)C2	ALDH1A1 block 13µM
Brc1ccc(CSc2nnc(-c3ccco3)o2)cc1	HPGD inh 25µM
